# CYP2C9 inh: blocks human cytochrome P450 2C9 | P11712 | CYP2C9 Supersomes, luciferin-H conversion, luminescence | inhibition, % at 5 µM | 96,000 compounds, 20% hits | AID 777;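 active = blocking of liver enzyme CYP2C9 beyond about 50% at 5 µM, limit read from the data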
# CYP2C19 inh: human CYP2C19 inhibition; inhibition, % at 5 µM; AID 778; CYP2C19 Supersomes, luciferin-H EGE luminescence, 30 min; 96,000 compounds, 21% hits; P33261;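 active = CYP2C19 inhibition above a set limit at 5 µM in the primary screen, cut at about 50% in these data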;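 also: plate controls were negative control wells for no effect and 2.5 mM tranylcypromine positive control for full effect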
# Target sequence (P33261 whole entry, looked up): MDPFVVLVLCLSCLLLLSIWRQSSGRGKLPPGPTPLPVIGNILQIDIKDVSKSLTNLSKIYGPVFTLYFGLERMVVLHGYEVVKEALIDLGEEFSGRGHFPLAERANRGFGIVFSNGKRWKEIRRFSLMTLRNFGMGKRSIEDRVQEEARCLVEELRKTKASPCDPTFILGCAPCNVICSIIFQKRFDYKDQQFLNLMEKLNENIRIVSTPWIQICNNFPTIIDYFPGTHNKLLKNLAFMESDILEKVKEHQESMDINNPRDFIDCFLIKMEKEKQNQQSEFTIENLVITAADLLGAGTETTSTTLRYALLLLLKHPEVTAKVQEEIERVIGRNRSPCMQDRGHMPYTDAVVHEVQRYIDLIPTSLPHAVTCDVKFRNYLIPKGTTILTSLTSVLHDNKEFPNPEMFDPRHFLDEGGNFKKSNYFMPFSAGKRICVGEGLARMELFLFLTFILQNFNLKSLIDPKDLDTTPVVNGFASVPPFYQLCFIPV
# CYP2C19 activ: increases human CYP2C19 enzyme activity | recombinant CYP2C19, luciferin-H EGE luminescence; stronger effect = higher value; 0 = fully inhibited enzyme, 1 = untreated enzyme | 96,000 tested, under 10 active | activation factor at 5 µM;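 active = activation factor of at least 2 at 5 µM in the primary screen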;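 also: 0 = wells with 2.5 mM tranylcypromine and 1 = vehicle-only wells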
# CYP2C9 activ: activators of human CYP2C9. recombinant CYP2C9, luciferin-H conversion, luminescence; stronger effect = higher value; factor 1 = untreated enzyme, 0 = blocked. activation factor at 5 µM. 96,000 compounds, 1.4% hits. AID 1024;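 active = activation factor of 2 or more for CYP2C9 at a 5 µM dose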;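 also: 0 = sulfaphenazole-blocked wells and 1 = vehicle-only wells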
# Cav32 inh: inhibitors of human Cav3.2 T-type calcium channel | Cav3.2-expressing cells, Fluo-4 calcium fluorescence FDSS; stronger effect = lower value | B-score at 10 µM | 100,000 compounds, 4% hits;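 active = single-dose well whose peak fluorescence ratio is a statistical outlier from its plate by either plate-standardised score or position-corrected B-score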
# Active calls of the source: *; / = no result given. A selection: hits, their analogues and other compounds. The true share with any hit is near 27%.
SMILES,CYP2C9 inh,CYP2C19 inh,CYP2C19 activ,CYP2C9 activ,Cav32 inh
CC(C)Cc1cc(C(=O)Nc2ccc(F)cc2F)no1,-75.6,19.9,0.8,1.8,-0.332
c1ccc(Oc2cc(-c3ccccc3)ncn2)cc1,13.3,65.9*,0.3,0.9,0.992
CC(C)Cc1ccc(C#N)c(SCC(N)=O)n1,26.0,61.3*,0.4,0.7,0.864
COc1ccccc1-c1cc(C(=O)NCCN2CCOCC2)no1,-123.2,-0.8,1,2.2*,0.0194
COC(=O)c1ccc(NC(=O)CSc2nnc(COc3ccccc3)n2C)cc1,17.1,15.1,0.8,0.8,0.0232
O=C(CN1CCOCC1)Nc1nc2ccc(Br)cc2s1,65.2*,15.4,0.8,0.3,-0.593
CC1=CC(C)(C)N(C(=O)CSc2nncn2C)c2ccccc21,/,/,/,/,-1.81
CCOC(=O)C1=C(C)N(C)C(=O)NC1c1ccccc1OC (stereo not given),13.6,28.2,0.7,0.9,0.1
CCOC(=O)c1ccccc1NC(=O)COC(=O)C1=COCCO1,68.4*,14.9,0.9,0.3,0.418
Cc1cccc2cc(CN(Cc3nnnn3C3CCCC3)C3CCCCC3)c(=O)[nH]c12,/,/,/,/,0.44
OC1CCCCC1Sc1nc2ccccc2s1 (stereo not given),39.9,65.8*,0.3,0.6,0.252
CSc1ccccc1NC(=O)c1c(C)noc1C,-4.5,10.3,0.9,1,-0.399
COC(=O)c1ccc(C(=O)OCc2nc3cc4ccccc4cc3[nH]2)cc1,/,/,/,/,-0.00055
CCOC(=O)c1sc(NCCNc2nc(C)c(C(=O)OCC)s2)nc1C,20.6,-0.3,1,0.8,0.316
COc1ccc(S(=O)(=O)NCc2ccccn2)c(Cl)c1Cl,-102.6,87.8*,0.1,2*,/
O=C(CSc1ncnc2sc3c(c12)CCCC3)c1ccccc1,/,/,/,/,-0.474
Cc1ccc(C(=O)NCCCN2CCOCC2)o1,/,/,/,/,0.689
CCCCC1C(=O)CC[C@H]2[C@@H]1CC(=O)[C@@H]2C/C=C\CCCC(=O)O (stereo not given in full),/,/,/,/,1.21
CCOC(=O)c1nnn(-c2nc(OC)nc(N3CCCCC3)n2)c1-c1ccccc1,55.5*,80.2*,0.2,0.4,-6.1*
CCN(CC)S(=O)(=O)c1ccc(OC)c(NS(=O)(=O)c2ccc(F)cc2)c1,14.8,39.0,0.6,0.9,-0.0676
CCOC(=O)c1nn(-c2ccccc2F)c(-c2ccccc2)c1C(=O)c1ccccc1,36.0,26.9,0.7,0.6,-4.35*
CCOCCSC1=C(C#N)C(c2cccs2)C(C(C)=O)=C(C)N1 (stereo not given),83.4*,89.6*,0.1,0.2,-0.194
CNS(=O)(=O)c1cnccc1N1CCN(c2cccc(C(F)(F)F)c2)CC1,47.4,77.1*,0.2,0.5,0.0672
NC(=O)c1ccsc1NC(=O)COC(=O)C1CCCN1C(=O)c1cccs1 (stereo not given),72.3*,72.4*,0.3,0.3,0.822
Cc1cc2cc(C(c3nnnn3C3CCCC3)N(Cc3cccnc3)Cc3ccco3)c(=O)[nH]c2cc1C (stereo not given),60.1*,60.4*,0.4,0.4,-3.34
SMILES,CYP2C9 inh,CYP2C19 inh,CYP2C19 activ,CYP2C9 activ,Cav32 inh
Cc1nc2ccccc2n1-c1ccccc1,40.0,66.8*,0.3,0.6,0.262
C/C(=N/OCC(=O)Nc1ccc(C)cc1C)c1cccs1,98.4*,93.4*,0.1,0,-1.23
CNc1nnc(-c2cc3ccccc3oc2=O)s1,12.2,16.5,0.8,0.9,-0.0267
CC(C)Cc1[nH]c(=O)c(C#N)c2c1CCCC2,26.8,-7.4,1.1,0.7,0.889
C=CCN1C(=O)/C(=C2/Sc3ccccc3N2C)SC1=Nc1ccccc1C,55.5*,39.1,0.6,0.4,-0.717
CSc1nnc(-c2sccc2OCc2ccc(C)cc2)n1C,13.1,17.3,0.8,0.9,-0.16
CCOC(=O)C1CCCN(C(=O)c2sc3nc(-c4ccc(F)cc4)cn3c2C)C1 (stereo not given),27.8,21.3,0.8,0.7,/
COc1cccc(C2C(C(=O)c3cc4cccc(OC)c4o3)=C(O)C(=O)N2c2cc(C)on2)c1OC (stereo not given),85.2*,10.2,0.9,0.1,-0.215
CCCC(c1nnnn1Cc1cccs1)N1CCN(c2ccc(OC)cc2)CC1 (stereo not given),35.3,41.6,0.6,0.6,-1.9
CN(C)S(=O)(=O)c1ccc(C(=O)NCCOc2ccccc2)cc1,42.9,49.7,0.5,0.6,1.07
Cn1c(SCC2CCCO2)nnc1-c1ccncc1 (stereo not given),-6.9,66.0*,0.3,1.1,0.926
Cn1c(CCC(=O)Nc2ccc(N3CCOCC3)cc2)nc(=O)c2ccccc21,3.8,3.6,1,1,1.57
CC1(C)C(c2ccc(Cl)cc2)=[N+]([O-])C2(CCCC/C2=N\O)N1O (stereo not given),4.4,27.0,0.7,1,0.702
O=C(c1ccccc1)c1ccc(OCC(O)CN2CCN(S(=O)(=O)N3CCCCC3)CC2)cc1 (stereo not given),97.7*,85.1*,0.1,0,-1.89
CC(=O)Nc1cccc(C(=O)NC(C)c2ccc(S(N)(=O)=O)cc2)c1 (stereo not given),6.9,-6.3,1.1,0.9,0.252
C=CCn1c(SCC(=O)c2ccccc2)nnc1-c1ccc2c(c1)OCO2,41.4,77.3*,0.2,0.6,/
OCC12COC(c3ccccc3)N1C(c1ccccc1)OC2 (stereo not given),46.6,69.4*,0.3,0.5,0.00796
O=S1(=O)C=C(Sc2nnc(-c3ccccc3)o2)c2ccccc21,-9.5,-16.0,1.2,1.1,/
CCc1ccccc1NC(=O)COC(=O)C1CC(=O)N(c2ccc(F)cc2)C1 (stereo not given),2.7,10.4,0.9,1,1.43
CCOCCCn1c(=N)c(C(N)=S)cc2c(=O)n3cccc(C)c3nc21,6.3,9.3,0.9,0.9,/
C=CCNC(=S)NNC(=O)c1cccn(Cc2ccc(Cl)c(Cl)c2)c1=O,0.4,11.5,0.9,1,-5.86*
COc1cc(-c2nc(Cc3ccccc3Cl)no2)cc(OC)c1OC,14.2,26.5,0.7,0.9,6.05e-07
Cc1cc(C)c(S(=O)(=O)N2CCOC2CNC(=O)C(=O)NCc2ccco2)c(C)c1 (stereo not given),/,/,/,/,0.805
COc1ccc(S(=O)(=O)N(CCCN2CCOCC2)Cc2cccc(OC)c2OC)cc1,5.9,58.3*,0.4,0.9,0.57
O=C(Nc1nc2c(s1)CCc1ccccc1-2)c1cccs1,-7.5,8.9,0.9,1.1,0.184
COC(=O)[C@H](CCSC)NC(=O)N1CCC(C)CC1,96.1*,97.0*,0,0,0.107
Cc1ccc(C(=O)NC2CCS(=O)(=O)C2)cc1S(=O)(=O)N1CCCCC1 (stereo not given),31.7,-12.8,1.1,0.7,1.42
CN(C)c1oc(-c2ccccc2Cl)nc1P(=O)(c1ccccc1)c1ccccc1,67.2*,35.6,0.6,0.3,-7.28*
O=C(NC1CCCCC1)C(c1ccncc1)N(Cc1ccc2c(c1)OCO2)C(=O)c1cnsn1 (stereo not given),/,/,/,/,-0.899

# Source: PubChem BioAssay (several laboratories)
